Compound in this test: Cc1cc(ccc1-c1ccccc1)C(=O)N1CCCN(CC1)C(=O)CCl [compound 10]
As to the kind of experiment: probe-labelled cysteine peptide fold change vs DMSO (competition) (log2 fold change); higher = less target engagement (more negative = stronger competition). As to conditions: THP-1, incubation time: 4 h.

Targets with the largest changes are over-represented here; the source holds about 21,000 in all.
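Further: competitive profiling in live THP-1 cells: cysteine peptides tagged with an iodoacetamide desthiobiotin (IA-DTB) probe, intensity after compound treatment relative to DMSO-treated cells.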

Turning to “CUL3_Q13618_462+464_LKTECGCQFTSK (UniProt Q13618)”, the “probe-labelled cysteine peptide fold change” value was -0.0794 (10 µM) and -1.31 (50 µM).

Consider “DNAJB1_P25685_179_VSLEEIYSGCTK (UniProt P25685)”, for which the “probe-labelled cysteine peptide fold change” value runs as follows: (10 µM) -0.0218; (50 µM) 0.255.

Take “CMTM3_Q96MX0_38_AFLCSLK (UniProt Q96MX0)”: the “probe-labelled cysteine peptide fold change” value is, setting by setting: (10 µM) -0.91; (50 µM) -3.05.

“DCLRE1C_Q96SD1_34_AYFLSHCHK (UniProt Q96SD1)”: the “probe-labelled cysteine peptide fold change” value is -0.0775 (10 µM) and -0.167 (50 µM).

For “COMP_P49747_371_GDACDDDIDGDR (UniProt P49747)”, the “probe-labelled cysteine peptide fold change” value reads like this: (10 µM) -1.61; (50 µM) -0.768.

“CRYZL1_O95825_302_YLCILK (UniProt O95825)”: the “probe-labelled cysteine peptide fold change” value by setting is: (10 µM) -0.195; (50 µM) -0.442.

Take “CSE1L_P55060_61_VCASVTFK (UniProt P55060)”: the “probe-labelled cysteine peptide fold change” value reads like this: (10 µM) -0.071; (50 µM) 0.0214.

On to “DDX50_Q9BQ39_242_LSVACFYGGTSYQSQINHIR (UniProt Q9BQ39)”, for which the “probe-labelled cysteine peptide fold change” value is, setting by setting: (10 µM) 0.333; (50 µM) -0.294.

Turning to “DIAPH1_O60610_1227_KAGCAVTSLLASELTK (UniProt O60610)”, the “probe-labelled cysteine peptide fold change” value by setting is: (10 µM) -0.218; (50 µM) -1.27.

As to “CPVL_Q9H3G5_320_CTEPEDQLYYVK (UniProt Q9H3G5)”, the “probe-labelled cysteine peptide fold change” value runs as follows: (10 µM) -0.128; (50 µM) -0.131.

As to “CORO1A_P31146_332_GLEVNKCEIAR (UniProt P31146)”, the “probe-labelled cysteine peptide fold change” value is -0.447 (10 µM) and -1.1 (50 µM).

Turning to “CRIP1_P50238_52+56_PYCNHPCYAAMFGPK (UniProt P50238)”, the “probe-labelled cysteine peptide fold change” value by setting is: (10 µM) 0.0432; (50 µM) -0.424.

For the target “DDHD2_O94830_470_ESEFCSSSNTR (UniProt O94830)”, the “probe-labelled cysteine peptide fold change” value by setting is: (10 µM) -0.28; (50 µM) -0.538.

With “CORO1B_Q9BR76_25_NDQCYEDIR (UniProt Q9BR76)”, the “probe-labelled cysteine peptide fold change” value is, setting by setting: (10 µM) -0.0464; (50 µM) -0.0083.

“CRIP2_P52943_150_DWHRPCLR (UniProt P52943)”: the “probe-labelled cysteine peptide fold change” value is 0.923 (10 µM) and 1.04 (50 µM).

The record behind these values is the supplement of paper PMC12067093, “Discovery and optimisation of a covalent ligand for TRIM25 and its application to targeted protein ubiquitination” (Chemical Science, 2025).
